Reference: the supplement of paper PMC8975748
Counter-ions that a name gives are not always drawn. ± gives the standard deviation of the averaged measurements.

Assays:
[1] = system: Saccharomyces cerevisiae BY4741 SeMeCo community; assay: mean cell size (pixel area) (pixels); higher = larger cells; settings: 10 µM; 24 h; SM minimal medium
Procedure, shortened: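 Mean cell pixel area per well was determined by automated confocal microscopy with Harmony analysis of paraformaldehyde-fixed cells. The cells, a Saccharomyces cerevisiae BY4741 community of four plasmids that each complement one auxotrophy and carry a fluorescent marker, were incubated for 24 h with drug at a final 10 µM in SM medium in 384-well plates. Numbers are averaged over 3 replicates. Same SeMeCo high-content imaging drug screen: Selleck FDA-approved drugs at 10 µM, 24 h in SM medium, 384-well plates, 3 replicates.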

[2] = system: Saccharomyces cerevisiae BY4741 SeMeCo community; assay: z-score of subpopulation abundance vs DMSO median, subpopulation auxotrophic for M; higher = larger share of this subpopulation than in DMSO controls; settings: 10 µM; 24 h; SM minimal medium; subpopulation (auxotrophy): M
Procedure, shortened: (§1)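 Scoring was based on each subpopulation's abundance, expressed as a z-score against the vehicle-well median. A Saccharomyces cerevisiae BY4741 community with four plasmids, each restoring one auxotrophy and encoding a distinct fluorescent protein, was pre-grown overnight to OD600 1.0, diluted to 0.3, and added at 70 µl to 384-well plates acoustically predosed with library drugs (10 µM final). It then grew 24 h in minimal SM medium before paraformaldehyde fixation and automated confocal microscopy, with single-auxotroph fluorescent strains setting thresholds and autofluorescence correction.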

[3] = system: Saccharomyces cerevisiae BY4741 SeMeCo community; assay: z-score of subpopulation abundance vs DMSO median, subpopulation auxotrophic for L; higher = larger share of this subpopulation than in DMSO controls; settings: 10 µM; 24 h; SM minimal medium; subpopulation (auxotrophy): L
Procedure, shortened: as §1

[4] = system: Saccharomyces cerevisiae BY4741 SeMeCo community; assay: z-score of subpopulation abundance vs DMSO median, subpopulation auxotrophic for U; higher = larger share of this subpopulation than in DMSO controls; settings: 10 µM; 24 h; SM minimal medium; subpopulation (auxotrophy): U
Procedure, shortened: as §1

[5] = system: Saccharomyces cerevisiae BY4741 SeMeCo community; assay: z-score of subpopulation abundance vs DMSO median, subpopulation auxotrophic for H; higher = larger share of this subpopulation than in DMSO controls; settings: 10 µM; 24 h; SM minimal medium; subpopulation (auxotrophy): H
Procedure, shortened: as §1

[6] = system: Saccharomyces cerevisiae BY4741 SeMeCo community; assay: z-score of subpopulation abundance vs DMSO median, subpopulation auxotrophic for LU; higher = larger share of this subpopulation than in DMSO controls; settings: 10 µM; 24 h; SM minimal medium; subpopulation (auxotrophy): LU
Procedure, shortened: as §1

[7] = system: Saccharomyces cerevisiae BY4741 SeMeCo community; assay: z-score of subpopulation abundance vs DMSO median, subpopulation auxotrophic for LM; higher = larger share of this subpopulation than in DMSO controls; settings: 10 µM; 24 h; SM minimal medium; subpopulation (auxotrophy): LM
Procedure, shortened: as §1

[8] = system: Saccharomyces cerevisiae BY4741 SeMeCo community; assay: z-score of subpopulation abundance vs DMSO median, subpopulation auxotrophic for HM; higher = larger share of this subpopulation than in DMSO controls; settings: 10 µM; 24 h; SM minimal medium; subpopulation (auxotrophy): HM
Procedure, shortened: as §1

[9] = system: Saccharomyces cerevisiae BY4741 SeMeCo community; assay: z-score of subpopulation abundance vs DMSO median, subpopulation auxotrophic for HU; higher = larger share of this subpopulation than in DMSO controls; settings: 10 µM; 24 h; SM minimal medium; subpopulation (auxotrophy): HU
Procedure, shortened: as §1

[10] = system: Saccharomyces cerevisiae BY4741 SeMeCo community; assay: z-score of subpopulation abundance vs DMSO median, subpopulation auxotrophic for UM; higher = larger share of this subpopulation than in DMSO controls; settings: 10 µM; 24 h; SM minimal medium; subpopulation (auxotrophy): UM
Procedure, shortened: as §1

[11] = system: Saccharomyces cerevisiae BY4741 SeMeCo community; assay: z-score of subpopulation abundance vs DMSO median, subpopulation auxotrophic for HL; higher = larger share of this subpopulation than in DMSO controls; settings: 10 µM; 24 h; SM minimal medium; subpopulation (auxotrophy): HL
Procedure, shortened: as §1

[12] = system: Saccharomyces cerevisiae BY4741 SeMeCo community; assay: z-score of subpopulation abundance vs DMSO median, subpopulation auxotrophic for HLU; higher = larger share of this subpopulation than in DMSO controls; settings: 10 µM; 24 h; SM minimal medium; subpopulation (auxotrophy): HLU
Procedure, shortened: as §1

[13] = system: Saccharomyces cerevisiae BY4741 SeMeCo community; assay: z-score of subpopulation abundance vs DMSO median, subpopulation auxotrophic for HLM; higher = larger share of this subpopulation than in DMSO controls; settings: 10 µM; 24 h; SM minimal medium; subpopulation (auxotrophy): HLM
Procedure, shortened: as §1

[14] = system: Saccharomyces cerevisiae BY4741 SeMeCo community; assay: z-score of subpopulation abundance vs DMSO median, subpopulation auxotrophic for LUM; higher = larger share of this subpopulation than in DMSO controls; settings: 10 µM; 24 h; SM minimal medium; subpopulation (auxotrophy): LUM
Procedure, shortened: as §1

[15] = system: Saccharomyces cerevisiae BY4741 SeMeCo community; assay: z-score of subpopulation abundance vs DMSO median, subpopulation auxotrophic for HLUM; higher = larger share of this subpopulation than in DMSO controls; settings: 10 µM; 24 h; SM minimal medium; subpopulation (auxotrophy): HLUM
Procedure, shortened: as §1

[16] = system: Saccharomyces cerevisiae BY4741 SeMeCo community; assay: z-score of prototroph abundance vs DMSO median; higher = larger share of this subpopulation than in DMSO controls; settings: 10 µM; 24 h; SM minimal medium; subpopulation (auxotrophy): Prototroph
Procedure, shortened: as §1

Structure (SMILES)	mean cell size [1]	z-score of subpopulation abundance [2]	z-score of subpopulation abundance [3]	z-score of subpopulation abundance [4]	z-score of subpopulation abundance [5]	z-score of subpopulation abundance [6]	z-score of subpopulation abundance [7]	z-score of subpopulation abundance [8]	z-score of subpopulation abundance [9]	z-score of subpopulation abundance [10]	z-score of subpopulation abundance [11]	z-score of subpopulation abundance [12]	z-score of subpopulation abundance [13]	z-score of subpopulation abundance [14]	z-score of subpopulation abundance [15]	z-score of prototroph abundance [16]
CCOC(=O)OC(C)OC1=C(C(=O)Nc2ccccn2)N(C)S(=O)(=O)c2ccccc21 (stereo not drawn) [Ampiroxicam]	12.3 ± 0.37	0	-0.1	-0.79	-0.19	-0.67	0.15	-0.5	-0.62	0.08	-0.64	-0.83	-0.4	-0.42	-0.78	–
O=C1NCC2(CCN(CCc3ccccc3)CC2)O1 [Fenspiride HCl]	12.6 ± 0.16	0.25	-0.18	0.18	-0.41	-0.49	-0.15	–	-0.8	0.21	0.27	1.03	0.35	-0.59	1.16	-0.38
Cc1ccnc(NS(=O)(=O)c2ccc(N)cc2)n1 [Sulfamerazine]	12.5 ± 0.16	1.32	1.54	-0.62	–	0.43	–	2	-0.3	0.45	0.86	0.89	0.7	0.98	0.45	-1.15
Cc1nc(C)c(Cl)c(O)c1Cl [Clopidol]	12.22 ± 0.083	-0.51	0.46	-0.09	0.6	0.07	-0.19	-0.62	–	-0.13	–	-0.09	0.14	-0.04	-0.36	0.11
OCCN(CCO)c1nc(N2CCCCC2)c2nc(N(CCO)CCO)nc(N3CCCCC3)c2n1 [Dipyridamole]	12.5 ± 0.14	5.88	4.21	-6.98	–	-7.03	10.9	6.49	-7.22	-8.15	6.01	-3.69	11.4	-4.38	–	1.3
Cc1c(S(=O)(=O)O)oc2c1C(=O)C(=O)c1c-2ccc2c1CCCC2(C)C [Tanshinone IIA sulfonate (sodium)]	11.85 ± 0.095	1.72	0.5	–	1.42	-0.91	-0.11	–	-2.62	1.77	–	-0.84	3.71	1.3	1.74	-0.48
CC[C@@H]([C@H](C)O)n1ncn(-c2ccc(N3CCN(c4ccc(OC[C@@H]5CO[C@@](Cn6cncn6)(c6ccc(F)cc6F)C5)cc4)CC3)cc2)c1=O [Posaconazole]	12.34 ± 0.068	-1.66	-0.49	0.25	–	3.33	–	–	16.4	10.8	10.8	14.4	14.9	7.85	12.3	-11.6
